{"source": "PubChem BioAssay (NCI)", "assay": "NCI Yeast Anticancer Drug Screen. Data for the rad14 strain (AID 159);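 further: 0% = growth of vehicle-treated control cultures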", "conditions": "S. cerevisiae rad14 strain growth inhibition, hits give high values", "experimental": "Growth inhibition of yeast strains with defined genetic alterations is measured as a screen for potential anti-cancer activity. Selected strains with alterations in DNA damage repair or cell cycle control were exposed to compounds and growth inhibition was measured relative to vehicle treated controls. The strain used in this assay is rad14", "note": "The panel holds about 79,000 compounds, 15% with a hit somewhere; the sample as a whole holds those more often. Unmarked numbers belong to inactive results. The source made the active and inactive calls. No stated cut-off is given here; in the data, active means growth inhibition above about 70%; inactive means the rest."}
{"smiles": "S=C(S)NN1CCOCC1", "values": [{"measurement": "growth inhibition", "setting": "at 1.2 µM", "value": 33, "unit": "%"}, {"measurement": "growth inhibition", "setting": "at 3.7 µM", "value": 36, "unit": "%"}, {"measurement": "growth inhibition", "setting": "at 11.0 µM", "value": 34, "unit": "%"}, {"measurement": "growth inhibition", "setting": "at 33.0 µM", "value": 42, "unit": "%"}, {"measurement": "growth inhibition", "setting": "at 100.0 µM", "value": 52, "unit": "%"}]}
{"smiles": "Cn1c(N)nc(-c2ccc(Cl)cc2)c1SSc1c(-c2ccc(Cl)cc2)nc(N)n1C", "values": [{"measurement": "growth inhibition", "setting": "at 1.2 µM", "value": -1, "unit": "%"}, {"measurement": "growth inhibition", "setting": "at 3.7 µM", "value": -1, "unit": "%"}, {"measurement": "growth inhibition", "setting": "at 11.0 µM", "value": 10, "unit": "%"}, {"measurement": "growth inhibition", "setting": "at 33.0 µM", "value": 53, "unit": "%"}, {"measurement": "growth inhibition", "setting": "at 100.0 µM", "value": "97% (active)"}]}
{"smiles": "O=C(NCCCCCCCN1CCCCCCC1)C(C1CCCCC1)C1CCCCC1", "values": [{"measurement": "growth inhibition", "setting": "at 1.2 µM", "value": "72% (active)"}, {"measurement": "growth inhibition", "setting": "at 3.7 µM", "value": "75% (active)"}, {"measurement": "growth inhibition", "setting": "at 11.0 µM", "value": "97% (active)"}, {"measurement": "growth inhibition", "setting": "at 33.0 µM", "value": "99% (active)"}, {"measurement": "growth inhibition", "setting": "at 100.0 µM", "value": "99% (active)"}]}
{"smiles": "O=[N+]([O-])/C=C/c1ccc2ccccc2c1", "values": [{"measurement": "growth inhibition", "setting": "at 1.2 µM", "value": 11, "unit": "%"}, {"measurement": "growth inhibition", "setting": "at 3.7 µM", "value": "71% (active)"}, {"measurement": "growth inhibition", "setting": "at 11.0 µM", "value": "99% (active)"}, {"measurement": "growth inhibition", "setting": "at 33.0 µM", "value": "99% (active)"}, {"measurement": "growth inhibition", "setting": "at 100.0 µM", "value": "100% (active)"}]}
{"smiles": "CC(=O)OC1CCC2(C)C(=CCC3C4CCC5(OC6CC(C)CN(C(C)=O)C6C5C)C(C)=C4C(=O)C32)C1", "note": "(stereo not given)", "values": [{"measurement": "growth inhibition", "setting": "at 1.2 µM", "value": -30, "unit": "%"}, {"measurement": "growth inhibition", "setting": "at 3.7 µM", "value": -17, "unit": "%"}, {"measurement": "growth inhibition", "setting": "at 11.0 µM", "value": 50, "unit": "%"}, {"measurement": "growth inhibition", "setting": "at 33.0 µM", "value": "96% (active)"}, {"measurement": "growth inhibition", "setting": "at 100.0 µM", "value": "89% (active)"}]}
{"smiles": "O=C1c2ccccc2C(=O)c2c(NC3CCCCC3)ccc(Nc3ccc(S(=O)(=O)O)cc3)c21", "values": [{"measurement": "growth inhibition", "setting": "at 1.2 µM", "value": 2, "unit": "%"}, {"measurement": "growth inhibition", "setting": "at 3.7 µM", "value": -4, "unit": "%"}, {"measurement": "growth inhibition", "setting": "at 11.0 µM", "value": 2, "unit": "%"}, {"measurement": "growth inhibition", "setting": "at 33.0 µM", "value": 48, "unit": "%"}, {"measurement": "growth inhibition", "setting": "at 100.0 µM", "value": "71% (active)"}]}
{"smiles": "O=C1C=CC(=Nc2ccc3c(c2)Cc2cc(NC(=O)C(F)(F)F)ccc2-3)O1", "values": [{"measurement": "growth inhibition", "setting": "at 1.2 µM", "value": 6, "unit": "%"}, {"measurement": "growth inhibition", "setting": "at 3.7 µM", "value": 15, "unit": "%"}, {"measurement": "growth inhibition", "setting": "at 11.0 µM", "value": 32, "unit": "%"}, {"measurement": "growth inhibition", "setting": "at 33.0 µM", "value": 62, "unit": "%"}, {"measurement": "growth inhibition", "setting": "at 100.0 µM", "value": "98% (active)"}]}
{"smiles": "COc1cc2ccc(/C=C\\[N+](=O)[O-])cc2cc1OC", "values": [{"measurement": "growth inhibition", "setting": "at 1.2 µM", "value": -26, "unit": "%"}, {"measurement": "growth inhibition", "setting": "at 3.7 µM", "value": -39, "unit": "%"}, {"measurement": "growth inhibition", "setting": "at 11.0 µM", "value": -18, "unit": "%"}, {"measurement": "growth inhibition", "setting": "at 33.0 µM", "value": "97% (active)"}, {"measurement": "growth inhibition", "setting": "at 100.0 µM", "value": "95% (active)"}]}
